Measured values: PubChem BioAssay AID488966 (Southern Research Specialized Biocontainment Screening …, 2010)
Several values for one entry are separate records, joined by “and”; a condition that tells them apart may be missing. Equal entries are not always repeated. The whole screen tested about 340,000 compounds, of which about 55 (0.02%) were called active.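 The calls were made as follows: active = phage lysis inhibition, versus mean bacterial control, above a set limit; inconclusive = no clear call, values can overlap the other calls; inactive = the rest.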 Only a sample is shown. Measured potencies and affinities stand elsewhere.

Assay: inhibition of K1F phage lysis, E. coli UTI89, bacterial capsule biogenesis inhibitors, alamar blue (AID 488966);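 also: capsule biogenesis inhibitors block K1F phage lysis so surviving cells raise fluorescence; higher fluorescence means more inhibition of phage lysis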
Conditions: 2 h; inhibition: at 100 µM, stronger effect = higher value unless noted; series mostly up to 300 µM; inhibition of phage lysis: at the top concentration

inhibition, inactive:
N=C(N)c1ccc(O)cc1 -1.49%
O=C(CSc1nc2c(cnn2-c2ccccc2)c(=O)[nH]1)NC1CCS(=O)(=O)C1 (configuration not stated) -0.1%
Cc1ccc(C(=O)N2CCN(S(C)(=O)=O)C2)cc1 3.27%
Cc1cc(C)c2sc(NNC(=O)C3COc4ccccc4O3)nc2c1 (configuration not stated) 3.07%
Cc1ccc2nc(C3CCCN3Cc3nc(CCC(C)C)no3)[nH]c2c1 (configuration not stated) 0.57%
Cc1cccc(OCC(=O)Nc2ccc(C(=O)Nc3ccccc3C(=O)O)cc2)c1C 1.06% [at 50 µM, stronger effect = higher value]
O=Nc1ccc(NOC(=O)c2ccccc2)cc1 0.94% [at 50 µM, stronger effect = higher value]
Cc1ccccc1NC(=O)NCCCN1CCN(C)CC1 -0.845% [at 50 µM, stronger effect = higher value]
COc1cc(/C=N/N=C(N)N)ccc1OCc1ccc(Cl)cc1 1.12%
COc1cccc(-c2c(C(=O)N/N=C(\C)c3cccs3)nnn2-c2nonc2N)c1 0.38%
COc1cc(/C=N/O)ccc1OCc1ccccc1Cl 2.6%
COc1ccc(CC(=O)Nc2ccc(N3CCOCC3)cc2)cc1OC -0.16%
O=C(COc1ccc2c(-c3ccccc3)cc(=O)oc2c1)NCCCn1ccnc1 -2.78%
CCOC(=O)c1ccc2[nH]c3c(c2c1)CCCC3 0.13%
CN(C)S(=O)(=O)c1ccc(C(=O)N(c2ccccn2)c2ccccn2)cc1 0.22%
O=C(c1cc2ccccc2o1)N1CCN(c2ccccn2)CC1 0.07%
Cc1cc2oc3c(c(=O)c2cc1C)C(c1ccc(C(C)C)cc1)N(CCCN1CCOCC1)C3=O (configuration not stated) 10.9%
CCCOc1ccc(C2c3c(oc4ccccc4c3=O)C(=O)N2CCCN2CCOCC2)cc1 (configuration not stated) 3.1%
CN(C(=O)Cn1c(=O)oc2cc(S(=O)(=O)N3CCCC3)ccc21)C1CCCCC1 0.1%
COc1ccc(C(=O)OCC(=O)NCC2CCCCC2)cc1F -0.21% [at 50 µM, stronger effect = higher value]
Cc1ccccc1CN1CCN(CCCc2ccccc2)C(CCO)C1 (configuration not stated) 0.26%
CC(C)/C=C1\CCc2c([nH]c3ccccc23)C1=O 0%
COc1ccc(C(=O)Nc2ccc3c(c2)nc(CCNC(C)=O)n3C)cc1 5.13%
Cc1c(NC(=S)NC(=O)c2cccc([N+](=O)[O-])c2)c(=O)n(-c2ccccc2)n1C -0.17%
O=C(CCCc1nc2ccccc2s1)Nc1ccc(N2CCOCC2)cc1 0.19%
CC(C)C(NC(=O)c1ccccc1F)C(=O)OCC(=O)c1ccc(F)cc1 (configuration not stated) -0.86%
COc1ccc(C2=CSC3=C(C(=O)c4cccc(S(=O)(=O)N(C)C)c4)CCN23)cc1 0.33%
COC(=O)c1cc(OC)c(OC)cc1NC(=O)CN1CCOCC1 1.47%
Cn1c(N)c(C(=O)Nc2cccc(Cl)c2)c(=O)n(C)c1=O 0.32%
COc1ccc(NC(=O)C(C)N2c3cccc4cccc(c34)S2(=O)=O)cc1 (configuration not stated) 4.61%
COc1ccc(-c2c(C)oc3c(CN4CCOCC4)c(O)ccc3c2=O)cc1 0.06%
COC(=O)Nc1nc(Sc2ncc(C(F)(F)F)cc2Cl)n[nH]1 1.11%
CC(C)Oc1ccc(C2c3c(oc4ccccc4c3=O)C(=O)N2CCCN2CCOCC2)cc1 (configuration not stated) 7.09%
Cc1ccc(S(=O)(=O)c2c(C)cc(C)nc2Oc2cccc(C)c2C)cc1 1.5%
C[C@H](CO)N1C[C@H](C)[C@@H](CN(C)Cc2ccc(C(=O)O)cc2)Oc2c(NS(=O)(=O)c3ccccc3)cccc2C1=O 0.71%
CC(OC(=O)CCCN1C(=O)c2ccccc2C1=O)C(=O)Nc1ncc(Cl)cc1Cl (configuration not stated) 0.75%
COc1ccc(C(=O)NNC(=O)CCc2nc3ccccc3c(=O)[nH]2)cc1 -0.85%
CCN(CC)c1ccc2c(O)cc(=O)oc2c1 0.26%
Cc1cc2oc3c(c(=O)c2cc1C)C(c1ccc(F)cc1)N(CCCN1CCOCC1)C3=O (configuration not stated) 10.1%
CC(=O)c1ccc(C(C)(C)c2ccc(C(C)=O)s2)s1 1.04%
N=C(N)c1ccccc1 3.36% and 4.08%
CCS(=O)(=O)C1=NN2C(=N)/C(=C\c3ccc(SCc4ccco4)o3)C(=O)N=C2S1 -0.03%
Cc1ccc(C)c(S(=O)(=O)N2CCCCC2CCNC(=O)C(=O)NCc2ccccc2)c1 (configuration not stated) 0.87% [at 50 µM, stronger effect = higher value]
Cc1ccc2nc(SCC(=O)Nc3ccccc3N3CCOCC3)c(C#N)cc2c1 -1.09%
COc1cc(CCC(=O)NCC2CCCO2)cc(OC)c1OC (configuration not stated) 0.13%
CCC(=O)N1c2ccc(S(=O)(=O)N3CCCCC3)cc2CC1C (configuration not stated) 0.16%
CN(C)C1=NC[C@H](Cc2ccccc2)N1CC1CCCC1 6.41%
c1ccc2c(-c3cncc4ccccc34)cncc2c1 0.59%
O=C(CSc1nc2ccc(Cl)cc2[nH]1)NCCc1ccc(Cl)cc1 0.86%
NC(N)=N/N=C/c1ccc(OCc2ccccc2)c(OCc2ccccc2)c1 1.28%
Cc1ccc(NC(=O)CN(C)C(=O)Cn2nnc(-c3ccccc3C)n2)cc1 -2.28%
COc1cccc(C(=O)Nc2ncc3c(n2)CC(C)CC3=O)c1 (configuration not stated) 0.02%
O=C1CCCN1C(=O)CSc1ccc2ccccc2n1 0.65% [at 50 µM, stronger effect = higher value]
CC(=O)NC1=NN(C(C)=O)C(C)(c2cccnc2)S1 (configuration not stated) 0.35%
O=C(COC(=O)c1ccccc1[N+](=O)[O-])Nc1cccnc1Cl 0.32% [at 50 µM, stronger effect = higher value]
O=C(C1CCCO1)N1CCN(S(=O)(=O)c2ccc(F)cc2)CC1 (configuration not stated) -0.11% [at 50 µM, stronger effect = higher value]
CCOCCCNC(=O)CCc1ccc(S(=O)(=O)Nc2ccc(C)cc2)cc1 -0.65%
COc1ccc2nc(NC(C)=O)sc2c1 0.03%
CCOc1ccc(C(=O)NN2C(=O)C3C4C=CC(O4)C3C2=O)cc1 (configuration not stated) 0.49%
CCOC(=O)C(Cc1ccc(O)cc1)NC(=O)CNC(=O)C(CC(C)C)NC(=O)OC(C)(C)C (configuration not stated) 4.94%

Inhibition of phage lysis, inactive:
N=c1n(CCN2CCCCC2)c2ccccc2n1CC(O)c1cccc(Br)c1 (configuration not stated) 2.09%
N=C1/C(=C\c2ccc(SCc3ccco3)o2)C(=O)N=C2SC=NN12 7.18%
